# Reference: PubChem BioAssay AID1578 (Sanford-Burnham Center for Chemical Genomics, 2009)
# The campaign covered roughly 290,000 compounds. About 3,000 (1%) were called active. The full list was thinned out, with actives kept by preference. Unmarked numbers belong to inactive results. No stated cut-off is given here; in the data, active means inhibition mostly above about 36% (no sharp cut-off); inactive means mostly below about 34%.
# Experiment: NOD1 signaling inhibitors, primary screen, cell-based, luminescence, uHTS (AID 1578);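 further: HEK-293T reporter cells stimulated with the NOD1 agonist gamma-tri-DAP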
# Details: NOD1-driven NF-kB luciferase reporter cells, at 4 µM, active compounds read high
row,Structure (SMILES),inhibition
1,COc1ccc2c(c1)C=C(CN1CCC(CO)(CCc3ccccc3)CC1)CO2,-10%
2,Cc1cccc(NC(=S)NNc2ncc(C(F)(F)F)cc2Cl)c1,34.9%
3,Cc1cc(/C=C2\NC(=S)NC2=O)c(C)n1-c1cccnc1,-14.7%
4,CCN(CC)S(=O)(=O)c1ccc(N2CCCC2)c(NS(=O)(=O)c2ccccc2)c1,4.1%
5,CC(C)Nc1nnc(SCC(=O)Nc2ccc(F)cc2)s1,-8.4%
6,N#C/C(=C\c1ccc([N+](=O)[O-])cc1)c1ccccn1,-27.2%
7,CCOC(=O)c1c(C)[nH]c(C(=O)O)c1C,7.9%
8,c1ccc(C2[C@H]3CN(Cc4cccnc4)[C@H](c4ccccc4)C34CC2(c2ccccc2)C4)cc1 (some centres undefined),-5.1%
9,Cc1cc(C(=O)COC(=O)CN(C)S(=O)(=O)c2ccc(Cl)cc2)c(C)n1Cc1cccs1,-20.9%
10,CC1Cc2ccccc2N1CC(=O)NC(=O)NCc1ccco1 (centres undefined),-5.2%
11,CN(C)c1ccc(Nc2ncnc3ccc(Br)cc23)cc1,53.8%
12,Cc1ccc(C)c(C(C)NC(=S)NCc2ccc(F)cc2)c1 (centres undefined),52.6% (active)
13,CC(C)C(=O)N1CCC2(CC1)Oc1ccc(Cl)cc1C(=O)C21CC(c2ccc(Cl)cc2)=NO1 (centres undefined),-3.8%
14,N=C(N)N=Nc1c(O)[nH]c2ccc(Br)cc12,-31.8%
15,CCc1cccc(NC(=O)c2cnn(-c3ccccc3)c2C)c1,-1.5%
16,N#CCSc1nc2ccccc2c(=O)n1CCC(=O)NCCc1ccccc1,32.7%
17,CCOC(=O)N1CCN(S(=O)(=O)c2cc(Br)cnc2N)CC1,10.4%
18,CC(C)(C)c1cc(C(c2cccnc2)N2CCN(CCO)CC2)cc(C(C)(C)C)c1O (centres undefined),67.2% (active)
19,C=C(C)Cn1c(NCCC)nc2c1c(=O)n(C)c(=O)n2C,-26.6%
20,C/C(=N\NC(N)=O)c1cccc(Cl)c1,29%
21,CCN(CC)CCCNc1ncnc2ccccc12,-25.6%
22,Nc1nc(CCl)nc(N(c2ccccc2)c2ccccc2)n1,50.5% (active)
23,CNS(=O)(=O)c1cc(N(C)S(=O)(=O)c2ccc(C)cc2)c(C)cc1C,-1.6%
24,Cc1cc(C(=O)NC2CCCc3c2cnn3-c2cccc(C)c2C)no1 (centres undefined),11.2%
25,COc1cccc2c(Nc3ccccc3C)cc(C)nc12,6.4%
26,COc1ccc(C(=O)Nc2cc(C)nn2-c2nc3ccccc3[nH]2)c(OC)c1,98.7% (active)
27,COc1ccccc1N1CCN(C(=O)CN2C(=O)C3CCCCC3C2=O)CC1 (centres undefined),-30.6%
28,N/C(=N\OC(=O)c1ccc(Cl)cc1Cl)c1ccccn1,51.2% (active)
29,O=C(CCNC(=O)N1CCn2c1nc1ccccc12)NCc1ccc(Cl)cc1,-26.9%
